Compound activity (PubChem)
An excerpt weighted towards active compounds, which were near 1.3% of everything screened.
PrP 5UTR inh: suppresses PrP 5' UTR mRNA reporter expression. cell-based PrP 5' UTR mRNA reporter, plate reader. inhibition, % (test concentration not listed). hit rate 0.35% among 340,000. AID 488862; in the data active means inhibition above about 52%; further: 0 = median of the neutral control wells
PrPC surface inh: inhibitors of human cell surface prion protein PrPC | TR-FRET read-out | AID 720596 | hit rate 0.43% among 370,000 | inhibition, % at 13.8 µM | P04156; in the data active means inhibition above about 24%; further: 0% = median of the test wells and 100% = reference compound wells
SARS 3CLpro inh: SARS-CoV 3CLpro protease inhibition; AID 1706; inhibition, % at 6 µM; recombinant SARS-CoV 3CLpro, quenched FRET peptide cleavage; hit rate 0.14% among 290,000; in the data active means inhibition above about 12%
CCHF vOTU inh-1: CCHFV vOTU protease inhibition; Pep-AMC fluorescence; inhibition, % at 11.5 µM; hit rate 0.55% among 370,000; AID 651958; further: 0% = vehicle wells with enzyme and 100% = no enzyme wells
CCHF vOTU inh-2: CCHFV vOTU protease inhibition, confirmation. shares compounds with CCHF vOTU inh-1. Recombinant CCHFV vOTU, Pep-AMC fluorescence. inhibition, % at 11.5 µM. hit rate 17% among 1,900. AID 686976
An asterisk follows results filed as active; · = not tested or not shown. Unless noted, no stated cut-off is given here; in the data, active means inhibition above about 30%; inactive means the rest.

SMILES	PrP 5UTR inh	PrPC surface inh	SARS 3CLpro inh	CCHF vOTU inh-1	CCHF vOTU inh-2
Nc1ccccc1-c1ccccc1N	-10	-2	0	-3	·
Cc1[nH]c2ccccc2c1C(=O)CN1C(=O)C(=O)N(Cc2ccco2)C1=O	-24	-7	0	-1	·
O=S(=O)(N=C1C=CC(=NS(=O)(=O)c2ccccc2)c2ccccc21)c1ccccc1	·	2	·	72*	68*
O=Cc1cccn1-c1sc2c(c1C(=O)O)CCCC2	-5	5	-4	7	·
O=C(O)CC/C(=C\c1ccc(N2CCCC2)c([N+](=O)[O-])c1)c1nc2ccccc2s1	-29	-13	1	33*	10
O=c1[nH]c(Nc2ccccc2)cc2ccccc12	-12	-2	-4	88*	6
N#CCCN(C(=O)COC(=O)CCc1c[nH]c2ccccc12)c1ccccc1	-10	3	·	36*	-10
O=[N+]([O-])c1ccc(/C=C/c2ccc3ccccc3n2)cc1	15	-4	1	12	·
COC(=O)c1nn(-c2ccccc2)c2nnc(Cc3ccc(C)cc3)c(=O)n12	-2	8	5	32*	-16
CC(=O)N(C1=C(N2CCOCC2)C(=O)c2ccccc2C1=O)c1ccc(C(=O)O)cc1	-1	-41	-3	52*	36*
COc1ccc2ccccc2c1C1CC(=O)N2CN(C)CSC2=C1C#N (stereo unspecified)	-37	6	2	79*	56*
CC1=C(C(=O)N2CCOCC2)CC(CC(=O)NCCCN(C)C)C(=O)N1Cc1ccc(F)cc1 (stereo unspecified)	·	-5	·	37*	-11
O=C(Nc1ncc([N+](=O)[O-])s1)C1CCN(S(=O)(=O)c2cnc[nH]2)CC1	-6	-41	9	31*	-1
CCOC(=O)[C@]12CCC=C1N(Cc1ccco1)C(=O)[C@H](CC(=O)NCc1cccs1)C2	·	3	·	33*	-24
C[C@@H]1CCCCO[C@H](CN(C)Cc2ccc(Cl)c(Cl)c2)[C@H](C)CN([C@@H](C)CO)C(=O)c2cc(NC(=O)Nc3ccc(F)cc3)ccc2O1	·	-6	·	31*	-14
Cc1[nH]n(-c2ccccc2)c(=O)c1C(c1ccc(C(=O)O)cc1)c1c(C)[nH]n(-c2ccccc2)c1=O	-19	-8	0	71*	-11
CCOc1ccc(C(=O)N/N=C/c2ccc(-c3ccc(S(=O)(=O)Nc4ncccn4)cc3)o2)cc1	-17	-6	1	5	·
CC(=O)NC(=O)COC(=O)c1ccc2ncsc2c1	-14	-1	-3	13	·
Cc1ccccc1Cc1c(C)nc2ncnn2c1C	-17	1	-2	9	·
Cc1cc(C)cc(C(=O)NCC(=O)N2CCN(c3cccc(Cl)c3)CC2)c1	-12	-2	3	12	·
O=C(NC1C/C=C\C(c2ccccc2)N(c2ccccc2)C(=O)C1)OCC1c2ccccc2-c2ccccc21 (stereo unspecified)	-24	·	·	·	·
COc1ccc(CC2NCCC3(O)CCCCC23)cc1 (stereo unspecified)	-12	1	-3	-22	·
CCCCCCC1CCC(C(=O)Nn2c(C)nc3ccccc3c2=O)CC1 (stereo unspecified)	-10	0	0	6	·
CCOC(=O)c1ccc(NC(=O)C2CCN(S(=O)(=O)c3ccccc3)CC2)cc1	-62	-4	0	3	·
CCc1ccc2nc(NC(=O)c3cc(C)on3)sc2c1	-57	0	7	8	·
SMILES	PrP 5UTR inh	PrPC surface inh	SARS 3CLpro inh	CCHF vOTU inh-1	CCHF vOTU inh-2
CC(=O)N(C1=C(N)C(=O)c2ccccc2C1=O)C(C)C	-16	-39	-1	19	·
Cc1cc(/C=C(\C#N)C(=O)Nc2ccccc2F)c(C)[nH]1	-86	0	0	33*	-3
Cc1cc(SCc2ccccc2Cl)nc(=O)[nH]1	3	10	0	-3	·
CCCN(CC(=O)Nc1cccc(Br)c1)CC(=O)Nc1ccc(F)c(F)c1F	-9	14	-5	37*	-8
CC1=C(C(=O)N(C(C)C)C(C)C)CC(CC(=O)NCC2CCCCC2)C(=O)N1Cc1ccc(C(C)(C)C)cc1 (stereo unspecified)	·	11	·	38*	9
Cc1cc(C)nc(SCC(=O)N/N=C/c2cccn2-c2cccc(C(F)(F)F)c2)n1	-19	3	2	30*	2
O=C(NNC(=O)c1cc(-c2ccncc2)nc2ccccc12)c1ccccc1O	-40	-10	·	15	·
NC1=C(Br)C(=O)c2ncccc2C1=O	32	16	·	107*	94*
COC(=O)c1ccc(-c2noc(CN(C)CCC3CCCCO3)n2)cc1 (stereo unspecified)	-23	-1	-3	12	·
CCNC(=O)CC1SC(=Nc2ccc(Cl)cc2)N(CC)C1=O (stereo unspecified)	-10	3	1	-8	·
Cn1nnnc1SCc1cccc2ccccc12	-24	-5	0	10	·
NS(=O)(=O)c1ccc(NC(=O)COC(=O)c2ccc([N+](=O)[O-])s2)cc1	-5	-20	-1	74*	63*
Cc1nn(-c2cccc(Cl)c2)c2c1C(c1cccnc1)C(C#N)=C(N)O2 (stereo unspecified)	-5	-6	0	35*	-20
O=C1C(=Cc2cccc(Cl)c2)CCc2ccccc21	·	-8	·	11	·
O=C(Nc1ccccc1)c1ccc(Br)c(S(=O)(=O)Nc2cccnc2)c1	-21	3	7	10	·
CC1(CCBr)C(=O)N(c2ccccc2)c2ccccc21 (stereo unspecified)	-10	1	5	-5	·
CC1CCC2C(=O)N(c3ccccc3OC(=O)c3ccccc3)C(=O)C2C1 (stereo unspecified)	-12	-7	5	1	·
C/C(Cl)=C\Cn1c(N2CCCCCC2)nc2c1c(=O)n(C)c(=O)n2C	-10	9	-2	31*	-11
Cc1[nH]c2ccccc2c1/C=N/Nc1ccccn1	·	-1	0	2	·
O=C(c1ccc(S(=O)(=O)c2ccccc2)cc1)N1CCc2ccccc2C1	-94	-1	7	35*	-17
Fc1cccc(CNc2ncnc3ccc(-c4ccc5c(c4)OCO5)cc23)c1	-6	-4	·	30*	-13
O=C1c2ccccc2C(=O)c2c1cccc2N1CCCC1	-4	-57	-1	75*	-5
CC1=CC(=C2C(=O)c3ccccc3C2=O)C=C(C)N1C	-48	-29	1	5	·
O=C1Nc2ccccc2CCc2ccccc21	-7	-1	·	-7	·
O=C(Nc1ccc2c(c1)OCO2)c1ccccn1	-53	1	·	2	·
Cc1ccc(-c2nc(N)sc2C)cc1	-31	6	-1	-6	·
O=C(CN1C(=O)c2ccccc2C1=O)c1ccccc1	-7	-10	-1	3	·
O=C(Nc1ccccc1)c1ccccc1Oc1ccc(C(F)(F)F)cc1[N+](=O)[O-]	-1	6	0	18	·
COc1ccccc1CCn1cnc(-c2ccccc2)c1CC(C)C	·	18	·	45*	18
